From PubChem BioAssay
FLuc modulator = firefly luciferase modulation, counter-screen for miR-21 project; P08659; Potency, µM (highest dose often 57.5 µM), most hits filed as inhibitors; purified FLuc, Km substrates, luminescence inhibition; 360,000 compounds, 6.9% hits; also: nearly all actives have a fitted effect of over 55% in size
Target sequence (P08659 whole entry, looked up): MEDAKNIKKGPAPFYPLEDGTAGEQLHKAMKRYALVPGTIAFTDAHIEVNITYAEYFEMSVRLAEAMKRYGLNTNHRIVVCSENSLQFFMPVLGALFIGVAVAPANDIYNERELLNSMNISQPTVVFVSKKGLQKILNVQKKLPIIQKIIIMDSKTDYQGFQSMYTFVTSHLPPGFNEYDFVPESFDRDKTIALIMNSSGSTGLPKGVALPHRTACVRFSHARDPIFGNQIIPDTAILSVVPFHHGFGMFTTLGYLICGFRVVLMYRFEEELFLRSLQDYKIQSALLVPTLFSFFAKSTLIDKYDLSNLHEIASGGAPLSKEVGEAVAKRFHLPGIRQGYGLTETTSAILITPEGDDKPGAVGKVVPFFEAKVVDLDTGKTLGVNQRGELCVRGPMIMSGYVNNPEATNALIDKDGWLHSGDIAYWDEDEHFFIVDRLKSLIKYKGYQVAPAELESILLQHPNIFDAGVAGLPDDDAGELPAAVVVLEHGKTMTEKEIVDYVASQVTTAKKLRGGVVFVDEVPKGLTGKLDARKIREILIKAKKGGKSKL
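Purified P. pyralis luciferase (10nM final) with 10uM D-luciferin and 10uM ATP (Km levels) in 50mM Tris acetate pH 7.5, 10mM Mg acetate, 0.01% Tween-20, 0.05% BSA; qHTS 6-point titration, ~60 µM downward; luminescence read.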
SMN2 splice enh = increases expression of the SMN2 splice variant; HEK293 SMN2-luciferase splicing reporter, luminescence, 30-36 h; 210,000 compounds, 2.8% hits; Potency, µM (top dose mostly 46.1 µM), most hits filed as activators; also: nearly all actives have a fitted effect of over 55% in size
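HEK293 cells carry an SMN2 minigene-luciferase reporter in which exon 7 inclusion puts luciferase in frame. Cells were seeded at 2000 cells/well, attached for 10-12 hours, then exposed to compounds for 30-36 hours at 37C before ONE-Glo luminescence.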
ELG1 genotox = genotoxicity induction in ELG1-luciferase HEK293T cells. HEK293T ELG1-luciferase reporter, luminescence, 16 h. AID 504466. 330,000 compounds, 1.3% hits. Potency, µM (top dose mostly 46 µM), hits mostly activators; also: nearly all actives have a fitted effect of over 60% in size
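Reporter readout depends on ELG1 protein level, which increases with genetic stress. After 16 hr compound exposure at 37 °C, luciferase activity was quantified using ONE-Glo.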
Rab9 promoter act = activators of Rab9 promoter; Huh7 Rab9 promoter-luciferase reporter, luminescence, 24 h; Potency, µM (highest dose often 9.22 µM), most hits filed as activators; 320,000 compounds, 2.8% hits; AID 485297; also: nearly all actives have a fitted effect of over 60% in size
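Using Huh7 cells stably transfected with Rab9 promoter–luciferase, compounds were incubated 24 h at 37 °C, 5% CO2; luciferase luminescence was read 10 min after reagent addition.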
NPC1 promoter act = NPC1 promoter activation | Huh7 NPC1 promoter luciferase reporter, 24 h | Potency, µM (top dose mostly 9.22 µM), usual class: activators | 320,000 compounds, 2.4% hits; also: nearly all actives have a fitted effect of over 60% in size
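Stable NPC1-promoter luciferase Huh7 line; cpd (DMSO) 24 h, 37 °C, 5% CO2; Amplite luciferase reagent 10 min RT; luminescence readout. qHTS format.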
Each line names hits and unclear results; the compound was inactive in the other large screens. Rows were chosen to be rich in hits. Some 7.5% of all compounds tested hit in one or more screens of this group. Calls follow the shape of the dose curve; as a rule, active = well fitted curve in the direction sought with a large enough effect; inconclusive = small, poorly fitted or top-dose-only effect, or another doubt; inactive = no such curve, though single readings can be large; an effect the other way counts as inactive or inconclusive.

Cc1ccc2nc(-c3cccc(Br)c3)cc(C(=O)NCC3CCCO3)c2c1 (configuration not stated)	FLuc modulator inconclusive (no result: SMN2 splice enh)
Cc1cccc(C)c1NC(=O)Cn1c(=O)n(Cc2ccco2)c(=O)c2ccc(C(=O)NC3CCCC3)cc21	none (no result: ELG1 genotox, Rab9 promoter act, NPC1 promoter act)
Cc1nc(SCC(=O)Nc2nccs2)c(C#N)c(C)c1C	FLuc modulator 1.1µM, ELG1 genotox inconclusive, Rab9 promoter act 0.56µM, NPC1 promoter act inconclusive (no result: SMN2 splice enh)
COc1ccc(CCNC(=O)CCNC(=O)c2ccc([N+](=O)[O-])cc2)cc1	none (no result: SMN2 splice enh)
Cn1cnnc1SCC(=O)c1cc2ccccc2o1	none
COCc1c(C(=O)N/N=C\c2cccs2)nnn1-c1nonc1N	none (no result: SMN2 splice enh)
COc1cc(C#N)ccc1OC(=O)Cc1cc(OC)c(OC)c(OC)c1	none (no result: SMN2 splice enh)
O=C1C2C3C=CC(C3)C2C(=O)N1c1ccncc1 (configuration not stated)	none
CCC(C)(C)c1ccc(Oc2cccc(C(=O)O)c2)cc1	FLuc modulator inconclusive, Rab9 promoter act inconclusive, NPC1 promoter act 1.8µM
COc1ccc(NC(=O)C2CCCN(c3ncccn3)C2)cc1 (configuration not stated)	FLuc modulator 17µM, ELG1 genotox inconclusive, Rab9 promoter act 2.8µM, NPC1 promoter act inconclusive (no result: SMN2 splice enh)
O=C1c2ccccc2S(=O)(=O)N1Cc1nnc(-c2ccccc2Br)o1	FLuc modulator 21µM
NC(=O)C1CCN(c2nc(-c3cccc(Cl)c3)cs2)CC1	FLuc modulator inconclusive, Rab9 promoter act inconclusive (no result: SMN2 splice enh)
COc1cccc(N2CCN(C(=O)c3ccc4ccccc4c3)CC2)c1	none (no result: SMN2 splice enh)
COc1ccc(-c2nc3nc(C)cc(C)n3n2)cc1	FLuc modulator 11µM, SMN2 splice enh 13µM, ELG1 genotox inconclusive, Rab9 promoter act inconclusive, NPC1 promoter act inconclusive
CN1CCCC1CCNc1ccc2oc3ccccc3c(=O)c2c1 (configuration not stated)	FLuc modulator 4.8µM, ELG1 genotox inconclusive (no result: SMN2 splice enh)
CCCCNC(=O)c1cccc(NC(=O)c2nsc3ccccc23)c1	FLuc modulator 4.78µM (no result: SMN2 splice enh, ELG1 genotox, Rab9 promoter act, NPC1 promoter act)
CC(=O)c1cccc(-c2csc(N3CCC(C(N)=O)CC3)n2)c1	FLuc modulator 17µM, Rab9 promoter act 0.4µM, NPC1 promoter act 1.3µM (no result: SMN2 splice enh)
NC(=O)c1cccnc1Oc1ccc(Cl)cc1Cl	none (no result: SMN2 splice enh)
CCOC(=O)Nc1nc(C)c(C(=O)c2ccc(Cl)cc2)s1	none
COc1ccc(Br)cc1C(=O)Nc1cccc(NC(=O)c2ccco2)c1	FLuc modulator 24µM (no result: SMN2 splice enh)
O=C(Nc1cccc(-c2csc(Nc3ccccc3)n2)c1)c1ccccc1	FLuc modulator 1.7µM, Rab9 promoter act inconclusive, NPC1 promoter act inconclusive (no result: SMN2 splice enh)
CCn1nc(NS(=O)(=O)c2ccccc2)c2cc3cc(C)ccc3nc21	FLuc modulator 15µM (no result: SMN2 splice enh)
CCCCN(C(=O)CSc1nnc(Nc2ccc(C)c(C)c2)s1)c1c(N)n(Cc2ccccc2)c(=O)[nH]c1=O	FLuc modulator 1.1µM, SMN2 splice enh 22µM
CCOc1cc2c(C#N)c(N3CCNCC3)nc(N)c2c(N)n1	SMN2 splice enh inconclusive
O=C(NNS(=O)(=O)c1ccccc1F)c1cc(-c2ccccc2)n[nH]1	none (no result: SMN2 splice enh)
O=C(Nc1ccccc1OCc1cc(=O)n2ccccc2n1)Nc1ccccc1C(F)(F)F	none (no result: SMN2 splice enh, ELG1 genotox, Rab9 promoter act, NPC1 promoter act)
CCOC(=O)CC/C(=N\NC(N)=O)c1ccc(OC)c(Cl)c1	none (no result: SMN2 splice enh)
COc1ccc(C(=O)CC(=O)C(=O)Nc2ccc(C)c(Cl)c2)cc1	none (no result: SMN2 splice enh)
O=C(c1ccco1)n1c(=S)nc2ccccn21	FLuc modulator 3.8µM, SMN2 splice enh inconclusive, ELG1 genotox 5µM, Rab9 promoter act 1.4µM, NPC1 promoter act 2.8µM
CCc1nnc2c3ccccc3nc(N3CCN(c4cc(Cl)ccc4C)CC3)n12	none (no result: SMN2 splice enh, ELG1 genotox, Rab9 promoter act, NPC1 promoter act)
COc1cc(/C=C2\C(=O)ON=C2c2ccccc2)cc(Cl)c1O	FLuc modulator 19µM
COc1ccc(NC(=S)/N=C(\N)Nc2nc(C)c3ccccc3n2)cc1	FLuc modulator 9.5µM (no result: SMN2 splice enh)
COc1cccc(/C=N/Nc2ccc([N+](=O)[O-])cn2)c1O	FLuc modulator 0.757µM, ELG1 genotox 2.59µM (no result: SMN2 splice enh)
CCCn1cc(SCC(=O)Nc2cc(C)on2)c2ccccc21	none (no result: SMN2 splice enh)
CCC(=O)c1ccc(OCCn2cnc3ccccc32)cc1	none
